NIH3T3 tox: cytotoxic compounds in NIH 3T3 cells; NIH 3T3 viability, CellTiter-Glo ATP luminescence, 48-72 h; Potency, µM (doses to about 96.7 µM), for inactives: top-dose activity change, negative = cytotoxicity, hits mostly inhibitors; 94,000 tested, 4.3% active; also: % is scaled to controls: 0 for no effect and ±100 for the full control effect; nearly all actives have a fitted effect of over 55% in size
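Cells were seeded at 400 per well, treated with pin-transferred compound, and kept 48 or 72 hr at 37 °C before CellTiter-Glo addition and luminescence imaging of cellular ATP.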
hNpr1 antagonist: human Npr1 receptor antagonism; P16066; Potency, µM (titrated, usually from 46.3 µM), for the others: at the highest dose activity change, negative = inhibition, actives largely listed as inhibitors; 76,000 tested, 1.6% active; AID 1347048; HEK293 hNpr1 GloSensor cGMP, ANP-stimulated luminescence; calls by dose curve; also: % is scaled to controls: 0 for no effect and ±100 for the full control effect; nearly all actives have a fitted effect of over 60% in size
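HEK293 cells stably expressing human Npr1 and cGMP GloSensor pGS-40F, loaded 2 h with 2% GloSensor reagent, given compound 30 min at room temperature. Luminescence read before and 20 min after 0.1 nM hNppA.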
GPT2 inhibitor: GPT2 alanine aminotransferase inhibition. Q8TD30. Recombinant GPT2, coupled pyruvate oxidase/HRP Amplex Red fluorescence. Potency, µM (top dose mostly 57.7 µM), for inactives: at the highest dose activity change, negative = inhibition, actives largely listed as inhibitors. 100,000 tested, 0.25% active. AID 1671188; also: % is scaled to controls: 0 for no effect and ±100 for the full control effect; nearly all actives have a fitted effect of over 60% in size
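GPT2 10ng/uL, a-KG 250uM, L-Ala 2mM, HEPES pH7.5 + 0.0001% Tween; 30 min RT. Then Amplex mix (PO/HRP/ThPP), 30 min RT dark, fluorescence. AOA 50uM used as positive control.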
HEK cytotox: cytotoxic compounds in HEK 293 cells; Potency, µM (series often up to 115 µM), for the others: at the highest dose activity change, negative = cytotoxicity, actives largely listed as inhibitors; HEK 293 viability, ATP luminescence (CellTiter-Glo), 48-72 h; 94,000 tested, 6.6% active; also: % is scaled to controls: 0 for no effect and ±100 for the full control effect; nearly all actives have a fitted effect of over 60% in size
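CellTiter-Glo luminescence (cellular ATP) was read after 48 or 72 hr of compound exposure at 37 degree Celsius. Cells were HEK 293 plated at 250 cells/well.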
FLuc inh: blocks purified firefly luciferase enzyme activity; P08659; purified P. pyralis luciferase, luminescence, biochemical; Potency, µM (highest dose often 115 µM), actives largely listed as inhibitors; 76,000 tested, 2.5% active; also: % is scaled to controls: 0 for no effect and ±100 for the full control effect; nearly all actives have a fitted effect of over 65% in size
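Luminescence read by CCD imaging after purified firefly luciferase (10nM final) was added to substrate buffer holding 10uM D-luciferin and 10uM ATP, pH 7.5, pre-dosed with compound.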
NPR1 antag cnf: hNpr1 antagonism, confirmation assay | Potency, µM (doses to about 57.6 µM), for inactives: top-dose activity change, negative = inhibition, usual class: inhibitors | HEK293 hNpr1 cGMP GloSensor luminescence, ANP-stimulated | 1,400 tested, 76% active | shares compounds with hNpr1 antagonist; calls by dose curve; also: nearly all actives have a fitted effect of over 70% in size
Npr2 selectivity: hNpr2 antagonism, selectivity versus Npr1; shares compounds with hNpr1 antagonist; Potency, µM (highest dose often 57.6 µM), inactives show top-dose activity change, negative = inhibition, hits mostly inhibitors; 1,400 tested, 67% active; HEK293 hNpr2 GloSensor cGMP luminescence, CNP-stimulated; AID 1347046; calls by dose curve; also: nearly all actives have a fitted effect of over 70% in size
FLuc inh counter: counter-screen for Npr1 antagonists: firefly luciferase inhibitors. shares compounds with hNpr1 antagonist. purified FLuc enzyme, luminescence, Km substrate. Potency, µM (top dose mostly 57.6 µM), inactives show top-dose activity change, negative = inhibition, usual class: inhibitors. 1,400 tested, 0.7% active; also: 0% is about no effect
GloSensor ctrl: counter-screen for Npr1 antagonists: GloSensor control cell line. shares compounds with hNpr1 antagonist. HEK293 GloSensor cGMP, SNP-stimulated, luminescence. AID 1347051. Potency, µM (highest dose often 57.6 µM), for inactives: at the highest dose activity change, negative = inhibition, usual class: inhibitors. 1,400 tested, 69% active; calls by dose curve; also: % is scaled to controls: 0 for no effect and ±100 for the full control effect; nearly all actives have a fitted effect of over 70% in size
Active calls of the source: *; i = inactive; u = inconclusive; x = not tested or not shown; [ ] = dose if it differs, or a comment. Sampled rows, rich in hits. Any-hit rate of the full collection: about 10%. Unless noted, calls follow the shape of the dose curve; as a rule, active = well fitted curve in the direction sought with a large enough effect; inconclusive = small, poorly fitted or top-dose-only effect, or another doubt; inactive = no such curve, though single readings can be large; an effect the other way counts as inactive or inconclusive. Potency is read from the fitted curve at half-maximal effect.

SMILES	NIH3T3 tox	hNpr1 antagonist	GPT2 inhibitor	HEK cytotox	FLuc inh	NPR1 antag cnf	Npr2 selectivity	FLuc inh counter	GloSensor ctrl
COc1ccc(-c2noc(CC3CCN(C(=O)c4ccc(OC)nc4OC)CC3)n2)cc1	u	3.98µM*	-5.3%	20µM*	i	5.44µM*	8.62µM*	1.7%	6.11µM*
COc1nccc(N2CCC(CC(=O)N3CCCN(c4ncccn4)CC3)CC2)n1	-30.7%	22.4µM*	i	u	i	24.3µM*	u	3.4%	u
N[C@@]1(C(=O)O)CS(=O)(=O)[C@H]2[C@H](C(=O)O)[C@H]21	x	x	0.4%	x	x	x	x	x	x
CC1=NS(=O)(=O)N(C)C=C1C(=O)OCc1nc(-c2cccs2)no1	-21.8%	u	-14.8%	-27.3%	i	24.3µM*	u	-17.0%	21.7µM*
COC[C@@H]1[C@H](C(=O)N2CCCN(C)CC2)CCCN1Cc1ccccc1	-25.0%	x	4.9%	-15.1%	x	x	x	x	x
Cc1cccc(N2CCN(C(=O)CC3CCCCN(Cc4ccccc4)C3=O)CC2)c1 (centres undefined)	u	12.6µM*	i	u	i	19.3µM*	21.7µM*	-0.8%	21.7µM*
Cc1ccc(C(=O)N2C[C@H]3OC(=O)N(CCc4cccc(Cl)c4)[C@H]3C2)cn1	2.8%	0.5%	-2.3%	i	i	x	x	x	x
O=C(CN1CCCc2nc(-c3ccncc3)ncc2C1=O)NCCN1CCOCC1	-0.7%	-21.1%	i	-4.3%	i	x	x	x	x
Cc1ccc(-n2ccnc2-c2cc3n(n2)CCNC3)cc1N1CCCC1=O	-5.7%	5.3%	4.3%	1.8%	i	x	x	x	x
CCC1Oc2ccc(NC(=O)c3ccccc3OC(C)=O)cc2CN(Cc2ccccc2F)C1=O (centres undefined)	14.1µM*	0.708µM*	-20.6%	25.1µM*	i	24.3µM*	24.3µM*	-3.9%	21.7µM*
N#Cc1cccc(C2CCN(c3cc(C4CC4)ncn3)CC2)c1	u	u	-5.3%	u	i	x	x	x	x
Cc1ccc(S(=O)(=O)N2CCc3c(C(=O)NCc4ccccn4)cccc32)cc1	u	11.2µM*	-9.0%	u	i	24.3µM*	24.3µM*	-7.5%	30.6µM*
O=C(NCc1cc(F)ccc1F)c1csc(N2CCN(c3ccccc3F)CC2)n1	u	u	-8.0%	u	i	27.3µM*	u	1.5%	u
COc1ccc(-c2nnc(C[C@@H]3C[C@@H](C(C)C)[C@H](CNc4ccccn4)C=C3C)o2)cc1	35.5µM*	15.8µM*	-13.9%[88.5 µM]	25.1µM*	i	22.2µM*	28µM*	-0.6%[86.2 µM]	22.2µM*
CCOC(=O)[C@H]1C[C@]2(CCCCN(CCOC(C)=O)C2=O)N(C(=O)OCC)[C@H]1c1ccco1	-22.4%	x	x	u	x	x	x	x	x
CS(=O)(=O)N1CCC(Cc2ccc(C(=O)NCCN3CCOCC3)cc2)CC1	3.7%	-1.2%	-4.0%	i	i	x	x	x	x
OCC1CCCN(c2ccc(-c3nc(-c4cccc(C(F)(F)F)c4)no3)cn2)C1 (centres undefined)	u	14.1µM*	-9.9%	-29.0%	i	13.7µM*	17.2µM*	u	17.2µM*
COc1ccc(Nc2ccc3c(n2)CN(Cc2ccc(C(F)(F)F)cc2)C(=O)CO3)cn1	u	-22.2%	-9.0%	u	i	x	x	x	x
Cc1ccc(C(=O)N2CCC3(CC2)CC(N(Cc2ccccc2)C2CC2)CCO3)cc1F (centres undefined)	u	11.2µM*	i	44.7µM*	i	24.3µM*	u	-3.0%	27.3µM*
CC(C)NC(=O)N1CCNc2cnc(Nc3cccc(C(F)(F)F)c3)nc2C1	39.8µM*	12.6µM*	-1.8%[88.5 µM]	35.5µM*	i	17.7µM*	22.2µM*	-1.0%[86.2 µM]	15.7µM*
COc1ccc(CCCNc2cc(C3CC(O)C3)ncn2)cc1 (centres undefined)	-27.1%	10µM*	-5.4%	u	i	19.3µM*	19.3µM*	-0.6%	13.7µM*
O=C(NC1CCN(c2cc(-c3ccccc3)[nH]n2)CC1)c1ccoc1	-20.4%	-13.9%	i	u	i	x	x	x	x
CCN1C(=O)CCN(C(=O)NCCc2ccccc2)CC12CCOCC2	-11.9%	3.0%	-11.2%	-21.5%	i	x	x	x	x
O=C(c1cccc(Cl)c1)N1CCn2c(nn(-c3ccncc3)c2=O)C1	u	-6.3%	i	-27.5%	i	x	x	x	x
COc1ccc(N2CCN(c3nc(C(=O)NCc4ccc(C)cc4)cs3)CC2)cc1	-21.9%	4.47µM*	-19.0%	28.2µM*	i	7.69µM*	10.9µM*	0.8%	8.62µM*
SMILES	NIH3T3 tox	hNpr1 antagonist	GPT2 inhibitor	HEK cytotox	FLuc inh	NPR1 antag cnf	Npr2 selectivity	FLuc inh counter	GloSensor ctrl
CC1=NS(=O)(=O)N(C)C=C1C(=O)OCc1nc(-c2ccc(C(F)(F)F)cc2)no1	u	10µM*	i	39.8µM*	i	9.68µM*	10.9µM*	0.3%	9.68µM*
CC1=NS(=O)(=O)N(C)C=C1C(=O)OCc1nc(-c2ccccc2)oc1C	u	10µM*	i	u	i	12.2µM*	13.7µM*	4.9%	10.9µM*
CCc1ccc(CN2CCC(Oc3ccc4ccccc4c3)(C(=O)O)CC2)nc1	i	10.5%	-6.1%[11.5 µM]	i	i	x	x	x	x
CCCc1cc(C(=O)N2CCc3c(nc(-c4cccnc4)[nH]c3=O)C2)n[nH]1	-18.5%	1.2%	u	-18.4%	u	x	x	x	x
COCCNC(=O)[C@H]1C[C@H](Oc2ccccc2)CN1C(=O)c1ccccc1	-0.2%	-7.6%	i	i	i	x	x	x	x
CCn1cc(-c2ccc(C)cc2)cc1C(=O)N1CCN(c2ccccn2)CC1	35.5µM*	14.1µM*	u	31.6µM*	i	19.3µM*	19.3µM*	-1.6%	15.3µM*
O=C(Nc1ccccc1)C1CCN(C(=O)c2ncn3c2COC(c2ccc(F)cc2)C3)CC1 (centres undefined)	-1.9%	-7.3%	1.2%	4.4%	u	x	x	x	x
Cc1cc(C)n(Cc2cc(C(=O)N(C)C(C)c3ccon3)n[nH]2)n1 (centres undefined)	0.8%	-0.1%	i	3.3%	i	x	x	x	x

Screening data from PubChem.
